# This is a sample that favours compounds with a hit; in the whole collection about 1.5% have one here.
# E coli Lon inh = inhibitors of E. coli Lon protease | P0A9M0 | purified E. coli Lon protease, fluorescence polarization | inhibition, % at 7.94 µM | 360,000 tested, 0.42% active; in the data active = inhibition above about 13%, passing the limit was not always enough;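 also: 0% = enzyme with probe and DMSO and 100% = no enzyme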
# EBV gp42 block = blocks Epstein-Barr virus glycoprotein 42 binding | Fluorescence polarization binding assay, mP read-out | 220,000 tested, 0.42% active | inhibition, % (tested at 21.74 µM); in the data active = inhibition above about 50%
# GLD-1 TGE inh = GLD-1-TGE RNA interaction inhibition (C. elegans). inhibition, % at 5.96 µM. AID 2280. Q17339. 320,000 tested, 0.44% active. purified GLD-1 + fluorescein TGE RNA, fluorescence polarization;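 active = percent inhibition above a per-plate cutoff, the plate mean of test compounds plus 3 SD, cut at about 30% in these data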;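 also: 0% = DMSO wells with GLD-1 and probe and 100% = wells lacking GLD-1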
# MCL1-BIM inh = MCL1-BIM-BH3 interaction inhibition (human). GST-MCL1 / FITC-Bim-BH3 fluorescence polarization. inhibition, % at 10.9 µM. 320,000 tested, 0.68% active;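 active = inhibition above the mean inhibition of all tested compounds plus 3 SD, set per campaign, cut at about 40% in these data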;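 also: 0% = DMSO wells and 100% = unlabeled Bim-BH3 peptide control; higher means more loss of mP so more displacement of Bim peptide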
# Target sequence (Q07820 whole entry, looked up): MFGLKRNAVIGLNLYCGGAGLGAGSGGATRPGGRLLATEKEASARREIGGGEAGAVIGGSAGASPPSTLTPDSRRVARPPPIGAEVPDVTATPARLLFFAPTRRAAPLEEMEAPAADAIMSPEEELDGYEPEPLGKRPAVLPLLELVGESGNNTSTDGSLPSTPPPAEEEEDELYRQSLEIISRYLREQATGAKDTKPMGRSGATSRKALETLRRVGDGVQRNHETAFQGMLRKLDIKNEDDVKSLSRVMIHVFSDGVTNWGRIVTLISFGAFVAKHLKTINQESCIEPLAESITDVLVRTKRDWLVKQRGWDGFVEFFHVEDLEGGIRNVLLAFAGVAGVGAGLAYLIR
# Bcl-xL primary = Bcl-xL (human) inhibition; AID 2129; 320,000 tested, 0.7% active; inhibition, % at 10.9 µM; GST-Bcl-xL / FITC-Bim BH3 peptide fluorescence polarization; Q07817;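 active = inhibition above the mean of all tested compounds plus 3 SD, cutoff set per campaign, cut at about 30% in these data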;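 also: 0% = DMSO wells and 100% = unlabeled Bim-BH3 peptide competitor; inhibitors lower millipolarization by displacing the labeled peptide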
# Target sequence (Q07817 whole entry, looked up): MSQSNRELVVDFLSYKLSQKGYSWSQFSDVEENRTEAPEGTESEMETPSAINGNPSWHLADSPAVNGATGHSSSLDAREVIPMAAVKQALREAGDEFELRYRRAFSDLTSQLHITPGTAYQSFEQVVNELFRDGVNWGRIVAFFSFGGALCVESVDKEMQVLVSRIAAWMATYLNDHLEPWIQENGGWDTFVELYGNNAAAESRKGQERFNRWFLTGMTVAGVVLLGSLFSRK
# MEX-5 binding = C. elegans MEX-5 TCR-2 RNA binding activity. 300,000 tested, 0.38% active. MEX-5/FITC-TCR2 RNA binding, fluorescence polarization; active compounds read low. Q9XUB2. activity score (negative = inhibition of binding), % at 10 µM;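 active = inhibition past about -25% in most replicates, and total fluorescence under double the plate's negative control median, limit read from the data; inconclusive = replicates evenly split on the limit, or fluorescence at least double controls; inactive = too little inhibition in most replicates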;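 also: 0% = DMSO and -100% = 5 µM competing unlabeled TCR2 RNA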
# BCLXL inh confirm = counter-screen for MCL1 inhibitors: confirmation of human Bcl-xL inhibitors; shares compounds with MCL1-BIM inh; 1,700 tested, 54% active; AID 2166; GST-Bcl-xL / FITC-Bim BH3 peptide FP binding; inhibition, % at 10.9 µM;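 active = inhibition above a cutoff equal to the mean inhibition of all tested compounds plus 3 SD, cut at about 30% in these data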;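 also: 0% = DMSO wells and 100% = unlabeled Bim BH3 control peptide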
# MCL1 BIM confirm = confirmation of human MCL1 and BIM-BH3 interaction inhibitors | 1,700 tested, 61% active | shares compounds with MCL1-BIM inh | inhibition, % at 10.9 µM | GST-MCL1 / FITC-Bim-BH3 fluorescence polarization;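 active = inhibition above the average of all tested compounds plus 3 SD, cut at about 40% in these data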;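 also: 0% = DMSO wells and 100% = unlabeled Bim-BH3 control peptide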
# The depositor's hits bear a star; ? = inconclusive; / = not tested or not shown; + = active, no number.
SMILES,E coli Lon inh,EBV gp42 block,GLD-1 TGE inh,MCL1-BIM inh,Bcl-xL primary,MEX-5 binding,BCLXL inh confirm,MCL1 BIM confirm
O=C1N(Cc2ccccc2)c2ccccc2OC1(F)F,-8,/,/,/,/,/,/,/
CSCC[C@H](NC(=O)N1CCn2c1nc1ccccc12)C(=O)NCC1CCCO1 (some centres not stated),-8,/,6,3,4,3,/,/
C[C@H](NS(=O)(=O)OCC(Cl)(Cl)Cl)C1CC1c1ccccc1 (some centres not stated),-2,/,10,47*,5,2,15,61*
NC(=O)C1=C[C@H](c2coc3ccccc3c2=O)C[C@H](OCCCCO)O1,-3,-13,6,5,0,-2,/,/
NC1=CC(=O)c2cccc3cccc1c23,/,/,118*,+,175*,-28*,156*,188*
O=C1C(=Cc2ccc(Br)o2)C(=O)c2ccccc21,7,65*,6,92*,47*,/,43*,64*
CNc1cccccc1=S,1,11,28,78*,54*,-7,28,27
CCOC(=O)C1(C)CCCN(C(=O)c2ccc(C#N)cc2)C1 (configuration not stated),-1,/,/,/,/,/,/,/
Cc1cc2ccccc2n1CCNC(=O)C(C)C,4,12,96*,84*,76*,0,25,35
COC(=O)CCCC1=CC2=CC(=O)C(C)(OC(=O)c3ccc(Cl)nc3)C(=O)C2=CO1 (configuration not stated),/,/,57*,66*,55*,-35*,46*,69*
COC(=O)c1cc(NC(=O)Cc2cccs2)cc(C(=O)OC)c1,-5,/,-4,44*,2,-3,3,28
Cn1c(N)c(C(=O)CSc2nnc(C3CC3)n2-c2ccccc2)c(=O)n(C)c1=O,-11,/,1,58*,3,/,4,5
COc1ccc(OC)c(CN2CCN(C(=O)[C@@H](NC(=O)c3cccc(C)c3)C(C)C)CC2)c1,-3,/,1,0,1,/,/,/
COc1ccccc1OC(C)C(=O)Nc1ccc(S(=O)(=O)N2CCN(C)CC2)cc1 (configuration not stated),-7,/,5,-2,0,0,/,/
CC1CC(C)CN(C(=O)Cn2nnc(-c3ccccc3)n2)C1 (configuration not stated),4,/,2,7,9,0,/,/
Oc1cccc(N2Cc3ccccc3C2)c1,0,/,0,10,10,-12,/,/
CCCCC1=CC2=C(c3ccco3)C(=O)C(C)(OC(=O)c3ccc(OC)cc3)C(=O)C2=CN1CCCOC(C)C (configuration not stated),-2,17,51*,65*,63*,0,72*,91*
CCOc1cc(Br)c(Br)c(C=Nc2ccc(NC(C)=O)cc2)c1O,4,131*,3,44*,31*,-2,71*,116*
CCCCC(=O)Nc1ccc(Cl)cn1,-3,-21,6,4,4,0,/,/
O=C(NNC(=S)NC(=O)c1ccccc1[N+](=O)[O-])c1ccccc1[N+](=O)[O-],-2,-7,-2,17,6,-21,/,/
COC/C=C/C1=CC2=CC(=O)C(C)(OC(=O)c3cccs3)C(=O)C2=CO1 (configuration not stated),/,/,6,15,6,-9,/,/
Cc1ccccc1NC(=O)CSc1ccsc1[N+](=O)[O-],-1,70*,4,67*,18,-1,32*,90*
COc1ccc(CCNC(=O)CCNC(=O)c2ccc([N+](=O)[O-])cc2)cc1,9,/,-13,-7,3,2,/,/
COc1ccccc1C1C(C(N)=O)=C(C)Nc2nc(-c3ccc(Cl)cc3)nn21 (configuration not stated),-1,2,2,7,3,-2,/,/
Oc1cccc(C=Nc2cccc3ccccc23)c1O,-8,/,24,66*,38*,-4,31*,52*
SMILES,E coli Lon inh,EBV gp42 block,GLD-1 TGE inh,MCL1-BIM inh,Bcl-xL primary,MEX-5 binding,BCLXL inh confirm,MCL1 BIM confirm
Cc1noc(C)c1NC(=O)N(C)C[C@H]1Oc2ccc(NC(=O)Cc3ccccc3)cc2C(=O)N([C@H](C)CO)C[C@@H]1C,13,/,4,/,/,/,/,/
CNc1ccccc1,7,/,1,4,4,/,/,/
c1coc(CNc2c3c(nc4ccccc24)CCC3)c1,-12,9,-102,62*,65*,-14,15,10
COC(=O)c1cc(NC(=S)NC(=O)c2ccccc2)ccc1N1CCOCC1,0,/,6,2,1,4,/,/
O=C(COC(=O)COc1ccccc1F)NCCc1ccc(F)cc1,-4,/,0,-5,4,/,/,/
COc1ccc(Br)cc1C(=O)Nc1ccc(N2CCCC2)cc1,0,/,10,46*,9,3,20,18
Cc1cccc(-n2ncc3c(=O)[nH]c(SCC(=O)N4CC(=O)Nc5ccccc54)nc32)c1,-12,/,7,5,7,/,/,/
O=C(CC1Nc2ccccc2NC1=O)NCCCN1CCCCCC1 (configuration not stated),-1,-12,-11,9,6,2,/,/
CN1CCc2c(sc(NC(=O)CS(=O)(=O)c3ccccc3)c2C(N)=O)C1,2,/,-4,7,2,-5,/,/
O=C1C=C(N(CCO)Cc2ccccc2)c2ccccc2C1=O,1,-14,/,/,/,-1,/,/
CC1CCCN(CC(O)COc2ccc(S(=O)(=O)N3CCCC3)cc2[N+](=O)[O-])C1 (configuration not stated),-12,/,-1,54*,7,/,6,3
Cc1ccc[n+](-c2[nH]c(=O)sc2/C=N/NC(=O)c2ccccc2[O-])c1,6,53*,31*,75*,44*,-27*,39*,56*
COc1ccc2nc3ccccc3nc2c1NC(=O)c1ccc(Cl)cc1,-27,46,-3,104*,50*,-31*,82*,105*
O=[N+]([O-])c1ccc2nc(-c3ccc(OC(F)F)cc3)cn2c1,-7,-14,14,94*,13,-3,1,3
O=C1CCCN1CCCNS(=O)(=O)c1ccc(Cl)c(C(=O)N2CCOCC2)c1,-1,-18,7,-1,-2,2,/,/
